Records with an inconclusive call do not appear. The source made the active and inactive calls. Unless noted, calls follow the shape of the full dose curve.
How the values were obtained:
[1] = qHTS assay to identify small molecule agonists of the peroxisome proliferator-activated receptor delta (PPARd) signaling pathway - cell viability counter screen (AID 743211; active = well fitted curve in the direction sought with a large enough effect in the repeat runs; an effect the other way counts as inactive or inconclusive; also: % is scaled to controls: 0 for no effect and ±100 for the full control effect; nearly all actives have a fitted effect of over 55% in size)
Method in brief: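 Tox21 library compounds, delivered in DMSO, were incubated 17 h with PPARd-bla HEK293H cells; cytotoxicity was taken from CellTiter-Glo luminescence read 30 min after reagent addition.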

[2] = molecular target: Peroxisome proliferator-activated receptor delta (Homo sapiens) (UniProt Q03181); assay: qHTS assay to identify small molecule agonists of the peroxisome proliferator-activated receptor delta (PPARd) signaling pathway (AID 743212); also: % is scaled to controls: 0 for no effect and ±100 for the full control effect
Method in brief: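 HEK293H UAS-bla reporter cells, human PPARd system; compounds delivered in DMSO after 5 h plating, then at 37 C. Beta-lactamase FRET read, 2 h RT substrate step.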

[3] = qHTS assay to identify small molecule antagonists of the peroxisome proliferator-activated receptor delta (PPARd) signaling pathway - cell viability counter screen (AID 743213; active = well fitted curve in the direction sought with a large enough effect in the repeat runs; an effect the other way counts as inactive or inconclusive; also: % is scaled to controls: 0 for no effect and ±100 for the full control effect; nearly all actives have a fitted effect of over 50% in size)
Method in brief: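 PPARd-bla HEK293H cells were treated with compounds plus agonist L165041 (300 nM final) for 17 h at 37 C. Viability was then read in the same wells by CellTiter-Glo luminescence after 30 min at room temperature.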

[4] = molecular target: Peroxisome proliferator-activated receptor delta (Homo sapiens) (UniProt Q03181); assay: qHTS assay to identify small molecule antagonists of the peroxisome proliferator-activated receptor delta (PPARd) signaling pathway (AID 743215; active = well fitted inhibition curve with a large enough effect in the signal ratio in the repeat runs, not every such curve was filed as active; the % refers to the signal ratio;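 also: cells stimulated with agonist L165041 at 300 nM final during compound exposure; series mostly up to about 62 µM; % is scaled to controls: 0 for no effect and ±100 for the full control effect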)
Method in brief: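 Inhibition of L165041-driven (300 nM final) PPARd signaling is scored in HEK293H UAS-bla cells. Exposure lasts 17 h at 37 C; beta-lactamase activity is then read by FRET substrate fluorescence after 2 h at room temperature.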

[5] = qHTS assay to identify small molecule agonists of the farnesoid-X-receptor (FXR) signaling pathway - cell viability counter screen (AID 743218; active = well fitted curve in the direction sought with a large enough effect in the repeat runs; an effect the other way counts as inactive or inconclusive; also: % is scaled to controls: 0 for no effect and ±100 for the full control effect; nearly all actives have a fitted effect of over 45% in size)
Method in brief: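 Cytotoxicity counter-screen run in parallel, same wells: FXR-UAS-bla HEK 293T cells dosed 16 h at 37 C, viability read by CellTiter-Glo luminescence after 30 min at room temperature.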

[6] = qHTS assay to identify small molecule antagonists of the farnesoid-X-receptor (FXR) signaling pathway - cell viability counter screen (AID 743221; active = well fitted cell-killing curve with a large enough effect in the repeat runs, not every such curve was filed as active; also: % is scaled to controls: 0 for no effect and ±100 for the full control effect; nearly all actives have a fitted effect of over 50% in size)
Method in brief: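 Cytotoxicity is taken from ATP luminescence (CellTiter-Glo, 30 min, room temperature) in FXR-bla HEK 293T cells previously incubated 16 h at 37 C with compound and chenodeoxycholic acid at 50 uM final.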

[7] = molecular target: Vitamin D3 receptor (Homo sapiens) (UniProt P11473); assay: qHTS assay to identify small molecule agonists of the vitamin D receptor (VDR) signaling pathway (AID 743222); also: % is scaled to controls: 0 for no effect and ±100 for the full control effect
Method in brief: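 Quantitative HTS agonist-mode screen: compounds in DMSO were pin-transferred onto VDR-bla cells and incubated 16 h at 37C, 5% CO2. Reporter activity was detected with LiveBLAzer B/G FRET substrate after 2 h at room temperature.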

[8] = qHTS assay to identify small molecule antagonists of the vitamin D receptor (VDR) signaling pathway - cell viability counter screen (AID 743225; active = well fitted curve in the direction sought with a large enough effect in the repeat runs; an effect the other way counts as inactive or inconclusive; also: % is scaled to controls: 0 for no effect and ±100 for the full control effect; nearly all actives have a fitted effect of over 50% in size)
Method in brief: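 Same-well multiplex: following 16 h treatment of HEK 293T cells carrying a UAS-driven beta-lactamase reporter with compound and agonist (3 nM final), and a 2 h FRET substrate step, CellTiter-Glo was added and luminescence read after 30 min.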

[9] = qHTS assay to identify small molecule agonists of the NFkB signaling pathway (AID 1159509; active = well fitted curve in the direction sought with a large enough effect in the signal ratio in the repeat runs, not every such curve was filed as active; the % refers to the signal ratio; also: series mostly up to about 61 µM; % is scaled to controls: 0 for no effect and ±100 for the full control effect)
Method in brief: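 NFkB-bla ME-180 cells with a beta-lactamase reporter under an NF-kB response element were plated overnight, treated with compounds in DMSO for 5 hr at 37 C, then loaded with FRET substrate for 1.5 hr at room temperature.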

[10] = qHTS assay to identify small molecule agonists of the NFkB signaling pathway - cell viability counter screen (AID 1159515); also: series mostly up to about 61 µM; % is scaled to controls: 0 for no effect and ±100 for the full control effect; nearly all actives have a fitted effect of over 55% in size
Method in brief: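 Multiplexed viability readout: after the 5 hr compound exposure and 1.5 hr FRET substrate step, CellTiter-Glo reagent went into the same NFkB-bla ME-180 wells; ATP luminescence was measured after 30 min at room temperature.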

[11] = qHTS assay to identify small molecule agonists of the endoplasmic reticulum stress response signaling pathway (AID 1159516; active = well fitted activation curve with a large enough effect in the signal ratio in the repeat runs, not every such curve was filed as active; the % refers to the signal ratio; also: % is scaled to controls: 0 for no effect and ±100 for the full control effect)
Method in brief: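 Tox21 10K library screened in quantitative HTS format on ESRE-bla HeLa cells, a beta-lactamase reporter under ER stress response element control; 5 hr treatment, FRET read.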

[12] = qHTS assay to identify small molecule agonists of the endoplasmic reticulum stress response signaling pathway - cell viability counter screen (AID 1159517); also: series mostly up to about 61 µM; % is scaled to controls: 0 for no effect and ±100 for the full control effect; nearly all actives have a fitted effect of over 50% in size
Method in brief: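 Cells, HeLa ESRE-bla; density, 1,500/well; dosing, 5 hr at 37 C, 5% CO2; readout, CellTiter-Glo luminescence after 30 min RT.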

[13] = qHTS assay to identify small molecule antagonists of the retinoid-related orphan receptor gamma (ROR-gamma) signaling pathway - cell viability counter screen (AID 1159520; active = well fitted curve in the direction sought with a large enough effect in the repeat runs; an effect the other way counts as inactive or inconclusive)
Method in brief: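 Cytotoxicity was read from cellular ATP (CellTiter-Glo luminescence) after 16 hr at 37 C with 1 uM doxycycline induction. The inducer was added 2 hr after compound transfer to Tet-on ROR gamma CHO cells.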

[14] = molecular target: Nuclear receptor ROR-gamma (Homo sapiens) (UniProt P51449); assay: qHTS assay to identify small molecule antagonists of the retinoid-related orphan receptor gamma (ROR-gamma) signaling pathway (AID 1159521; active = well fitted curve in the direction sought with a large enough effect in the repeat runs; an effect the other way counts as inactive or inconclusive)
Method in brief: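 Inducible-expression reporter assay: doxycycline (1 uM final) switched on RORγ in CHO cells bearing a ROR response element-luciferase construct, with test compounds present from 2 h beforehand. Decreased luminescence after 16 h defined antagonist activity.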

[15] = qHTS assay to identify small molecule agonists of the AP-1 signaling pathway - cell viability counter screen (AID 1159525); also: nearly all actives have a fitted effect of over 55% in size
Method in brief: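 Luminescent ATP readout (Cell Titer Glo, 30 min RT), normalised to DMSO and tetra n-octyl ammonium bromide controls. Cells were ME-180 AP-1-bla in 0.5% dialyzed FBS Opti-MEM, with a 5 h, 37 °C compound exposure.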

[16] = qHTS assay to identify small molecule agonists of the AP-1 signaling pathway (AID 1159526); also: % is scaled to controls: 0 for no effect and ±100 for the full control effect
[17] = molecular target: Vitamin D3 receptor (Homo sapiens) (UniProt P11473); assay: qHTS assay to identify small molecule antagonists of the vitamin D receptor (VDR) signaling pathway (AID 743223; active = well fitted inhibition curve with a large enough effect in the signal ratio in the repeat runs, not every such curve was filed as active; the % refers to the signal ratio; also: % is scaled to controls: 0 for no effect and ±100 for the full control effect)
Method in brief: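 Quantitative HTS in VDR-bla reporter cells stimulated with 1alpha,25-dihydroxyvitamin D3, 3 nM final. Compound exposure 16 h, 37C, 5% CO2. Read-out: beta-lactamase FRET substrate fluorescence, 2 h RT.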

[18] = qHTS assay to identify small molecule agonists of the vitamin D receptor (VDR) signaling pathway - cell viability counter screen (AID 743224; active = well fitted curve in the direction sought with a large enough effect in the repeat runs; an effect the other way counts as inactive or inconclusive)
Method in brief: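 Viability is measured in the same wells as the VDR-bla reporter assay: after 16 h compound treatment and 2 h substrate loading, CellTiter-Glo is added and luminescence read 30 min later.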

[19] = molecular target: Bile acid receptor (Homo sapiens) (UniProt Q96RI1); assay: qHTS assay to identify small molecule antagonists of the farnesoid-X-receptor (FXR) signaling pathway (AID 743217; active = well fitted inhibition curve with a large enough effect in the signal ratio in the repeat runs, not every such curve was filed as active; the % refers to the signal ratio; also: % is scaled to controls: 0 for no effect and ±100 for the full control effect)
Method in brief: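 Antagonist mode against 50 uM (final) chenodeoxycholic acid stimulation in FXR-bla HEK 293T cells, 16 h at 37 °C. Inhibition detected as reduced beta-lactamase activity via LiveBLAzer B/G FRET fluorescence after 2 h at room temperature.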

[20] = molecular target: Bile acid receptor (Homo sapiens) (UniProt Q96RI1); assay: qHTS assay to identify small molecule agonists of the farnesoid-X-receptor (FXR) signaling pathway (AID 743220; active = well fitted activation curve with a large enough effect in the signal ratio in the repeat runs, not every such curve was filed as active; the % refers to the signal ratio; also: % is scaled to controls: 0 for no effect and ±100 for the full control effect)
Method in brief: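 Beta-lactamase reporter under UAS control in GeneBLAzer FXR HEK 293T cells (5000/well) measured with LiveBLAzer FRET substrate after 2 h at room temperature. Compound exposure lasted 16 h at 37C.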

Bile acid receptor (Homo sapiens), sequence (Q96RI1 whole entry, looked up): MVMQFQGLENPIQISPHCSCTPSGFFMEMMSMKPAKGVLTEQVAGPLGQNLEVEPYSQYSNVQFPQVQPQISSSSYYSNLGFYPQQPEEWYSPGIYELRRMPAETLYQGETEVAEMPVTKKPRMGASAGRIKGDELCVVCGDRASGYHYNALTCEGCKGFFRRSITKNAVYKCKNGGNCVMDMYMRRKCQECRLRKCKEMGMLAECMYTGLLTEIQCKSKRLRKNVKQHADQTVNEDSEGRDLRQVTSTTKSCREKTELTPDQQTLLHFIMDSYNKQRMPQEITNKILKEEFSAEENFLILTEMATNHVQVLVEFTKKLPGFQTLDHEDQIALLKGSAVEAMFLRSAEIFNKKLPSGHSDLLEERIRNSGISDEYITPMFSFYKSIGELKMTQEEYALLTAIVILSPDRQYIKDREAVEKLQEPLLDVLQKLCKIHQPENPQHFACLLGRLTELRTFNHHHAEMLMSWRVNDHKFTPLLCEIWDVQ
Vitamin D3 receptor (Homo sapiens), sequence (P11473 whole entry, looked up): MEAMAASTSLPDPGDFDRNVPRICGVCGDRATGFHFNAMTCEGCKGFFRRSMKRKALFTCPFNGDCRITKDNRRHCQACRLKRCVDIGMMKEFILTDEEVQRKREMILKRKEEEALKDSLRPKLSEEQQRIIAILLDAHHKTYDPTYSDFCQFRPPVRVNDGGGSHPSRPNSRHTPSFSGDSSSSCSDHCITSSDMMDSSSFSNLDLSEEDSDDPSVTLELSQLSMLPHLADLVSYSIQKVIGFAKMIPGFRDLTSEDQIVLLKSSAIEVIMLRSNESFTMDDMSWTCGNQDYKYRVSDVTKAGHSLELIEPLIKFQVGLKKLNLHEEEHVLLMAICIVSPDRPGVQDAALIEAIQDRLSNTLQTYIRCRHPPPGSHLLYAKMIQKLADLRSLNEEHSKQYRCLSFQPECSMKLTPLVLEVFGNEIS
Peroxisome proliferator-activated receptor delta (Homo sapiens), sequence (Q03181 whole entry, looked up): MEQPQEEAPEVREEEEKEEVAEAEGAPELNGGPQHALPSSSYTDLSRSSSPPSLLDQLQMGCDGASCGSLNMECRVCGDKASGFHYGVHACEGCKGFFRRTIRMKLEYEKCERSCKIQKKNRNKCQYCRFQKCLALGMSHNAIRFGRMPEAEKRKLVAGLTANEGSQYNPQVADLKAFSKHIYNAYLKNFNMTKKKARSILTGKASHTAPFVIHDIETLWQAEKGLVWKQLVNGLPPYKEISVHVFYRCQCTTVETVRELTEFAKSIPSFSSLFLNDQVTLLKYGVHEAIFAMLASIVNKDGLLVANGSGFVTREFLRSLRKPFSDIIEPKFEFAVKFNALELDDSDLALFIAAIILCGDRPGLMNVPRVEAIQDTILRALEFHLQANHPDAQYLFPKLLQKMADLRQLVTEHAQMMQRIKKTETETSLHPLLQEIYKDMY

COCCOC(=O)CC#N
inactive: Potency [1] | outcome [2] | Potency [3] | outcome [4] | outcome [5] | Potency [6] | outcome [7] | outcome [8] | outcome [9] | outcome [10] | outcome [11] | outcome [12] | Potency [13] | Potency [14] | outcome [15] | Potency [16]

CC12CCC(CC1=O)C2(C)C (configuration not stated)
inactive: Potency [1] | outcome [2] | Potency [3] | outcome [4] | Potency [6] | outcome [7] | outcome [17] | outcome [18] | outcome [8] | outcome [9] | outcome [10] | outcome [11] | outcome [12] | Potency [13] | Potency [14] | outcome [15] | Potency [16]

COC(C(=O)O)c1ccccc1 (configuration not stated)
inactive: Potency [1] | outcome [2] | Potency [3] | outcome [4] | outcome [19] | outcome [5] | outcome [20] | Potency [6] | outcome [7] | outcome [17] | outcome [18] | outcome [9] | outcome [10] | outcome [11] | outcome [12] | Potency [13] | Potency [14] | outcome [15] | Potency [16]

COc1cc(CCC(C)=O)ccc1O
inactive: Potency [1] | outcome [2] | Potency [3] | outcome [4] | outcome [19] | outcome [5] | outcome [20] | Potency [6] | outcome [7] | outcome [17] | outcome [18] | outcome [8] | outcome [9] | outcome [10] | outcome [11] | outcome [12] | Potency [13] | Potency [14] | outcome [15] | Potency [16]

CN(C)CCOC(c1ccc(Cl)cc1)c1ccccn1 (configuration not stated)
inactive: Potency [1] | outcome [2] | Potency [3] | outcome [4] | Potency [6] | outcome [7] | outcome [18] | outcome [8] | outcome [9] | outcome [10] | outcome [11] | outcome [12] | Potency [13] | Potency [14] | outcome [15] | Potency [16]

NC(=S)Nc1cccc2ccccc12
inactive: activity change, negative = cytotoxicity [1] -1.16% [at 5.95 µM] | activation [2] -6.49% [at 5.95 µM] | viability change, negative = cytotoxic [3] 5.98% [at 6.26 µM] | ratio activity, negative = inhibition [4] -0.221% [at 6.26 µM] | activity change, negative = cytotoxicity [6] 8.25% [at 5.95 µM] | activation [7] 4.28% [at 6.01 µM] | activity change, negative = inhibition [17] -15.5% [at 6.95 µM] | activity change, negative = cytotoxicity [18] 6.68% [at 5.95 µM] | viability change, negative = cytotoxic [8] -0.0846% [at 6.95 µM] | activation [9] -0.909% [at 6.95 µM] | activity, negative = cytotoxic [10] -2.24% [at 6.95 µM] | activation [11] -3.75% [at 6.95 µM] | activity change, negative = cytotoxicity [12] 2.64% [at 6.95 µM] | activity, negative = cytotoxicity [13] 13.1% [at 8.39 µM] | activity change, negative = inhibition [14] 10.3% [at 8.39 µM] | viability change, negative = cytotoxic [15] -1.31% [at 6.97 µM] | activation [16] -4.57% [at 6.97 µM]

CCN1CCCC(OC(=O)C(c2ccccc2)c2ccccc2)C1 (configuration not stated)
inactive: Potency [1] | outcome [2] | Potency [3] | outcome [4] | outcome [5] | outcome [20] | Potency [6] | outcome [9] | outcome [10] | outcome [11] | outcome [12] | Potency [13] | Potency [14] | outcome [15] | Potency [16]

O=[N+]([O-])c1ccc(Oc2ccc([N+](=O)[O-])cc2)cc1
inactive: Potency [1] | outcome [2] | Potency [3] | outcome [4] | outcome [19] | outcome [20] | Potency [6] | outcome [7] | outcome [17] | outcome [9] | outcome [10] | outcome [11] | outcome [12] | Potency [13] | Potency [14] | outcome [15] | Potency [16]

Source: PubChem BioAssay (Tox21)
